Data from PubChem BioAssay (NCATS).
Results filed as inconclusive are left out. Values without a mark were called inactive. Calls come from the whole dose curve; as a rule, active = well fitted curve in the direction sought with a large enough effect; inconclusive = small, poorly fitted or top-dose-only effect, or another doubt; inactive = no such curve, though single readings can be large or run the other way.

target: Ferritin light chain (Equus caballus) (UniProt P02791); experiment: qHTS Validation Assay for Identification of Novel General Anesthetics (AID 2323); conditions: horse apoferritin, anesthetic-site fluorescent probe displacement; series mostly up to 76.9 µM; activity change, negative = inhibition: at the top concentration
Source text: Source: NIH Chemical Genomics Center [NCGC]
Assay Submitter: Roderic Eckenhoff, University of Pennsylvania
Screening Center PI: Christopher P. Austin, NIH
Probe Development: NIH Chemical Genomics Center [NCGC]
Anesthetic development has remained a largely empirical process. There are growing concerns about the cognitive effects of known general anesthetics and acceleration of the onset of neurodegenerative disease. The compounds' toxicity and multiple specific binding targets in the mammalian brain [4] has made them less attractive as drug leads. In this assay, a GABAergic mimetic model system, apoferritin and a profluorescent 1-aminoanthracene ligand (1-AMA), was used to construct a competitive binding assay for identification of novel general anesthetics. The assay was validated for 1-AMA using other known anesthetics, such as isoflurane (CID:3763) and propofol (CID: 4943), [6].
[1] S.L. Bianchi, T. Tran, C. Liu, S. Lin, Y. Li, J.M. Keller, R.G. Eckenhoff, and M.F. Eckenhoff, Brain and behavior changes in 12-month-old Tg2576 and nontransgenic mice exposed to anesthetics. Neurobiol Aging 29 (2008) 1002-10.
[2] Z. Xie, Y. Dong, U. Maeda, R.D. Moir, W. Xia, D.J. Culley, G. Crosby, and R.E. Tanzi, The inhalation anesthetic isoflurane induces a vicious cycle of apoptosis and amyloid beta-protein accumulation. J Neurosci 27 (2007) 1247-54.
[3] P. Honegger, and J.M. Matthieu, Selective toxicity of the general anesthetic propofol for GABAergic neurons in rat brain cell cultures. J Neurosci Res 45 (1996) 631-6.
[4] M.F. Eckenhoff, K. Chan, and R.G. Eckenhoff, Multiple specific binding targets for inhaled anesthetics in the mammalian brain. J Pharmacol Exp Ther 300 (2002) 172-9.
[5] C.A. Butts, J. Xi, G. Brannigan, A.A. Saad, S.P. Venkatachalan, R.A. Pearce, M.L. Klein, R.G. Eckenhoff, and I.J. Dmochowski, Identification of a fluorescent general anesthetic, 1-aminoanthracene. Proc Natl Acad Sci U S A 106 (2009) 6501-6.
[6] W.A. Lea, J. Xi, A. Jadhav, L. Lu, C.P. Austin, A. Simeonov, and R.G. Eckenhoff, A high-throughput approach for identification of novel general anesthetics. PLoS One 4 (2009) e7150.
Three uL of reagents (free 1-AMA (50% saturated solution of 1-aminoanthracene
in PBS) in columns 3, 4 as negative control and 1-AMA/apoferritin mixture (10 uM horse-spleen apoferritin in 50% saturated 1-aminoanthracene in PBS) in columns 1, 2, 5-48) was dispensed into 1536-well Greiner black assay plates. Compounds (23 nL) were transferred via Kalypsys pintool equipped with 1,536-pin array (10 nL slotted pins, V&P Scientific, San Diego, CA). Titration of the positive control, propofol, were delivered via pin transfer from separate control plates to the 2nd column of each assay plate. The starting concentration of the control, dissolved in DMSO, was at 160 mM, followed by two-fold dilution points in duplicate, for a total of 16 concentrations. The plates were incubated for 10 min at room temperature, and then read on an EnVision HTS multilabel reader (Perkin-Elmer, Waltham, MA) (end point read, 3 min/plate) using Fura2 BFP excitation filter (380 nm, bandwidth 10 nm) and fluorescein emission filter (535 nm, bandwidth 25 nm) set. A LANCE/DELFIA dichroic mirror with a cutoff wavelength at 400 nm was used to maximize signal accuracy and strength. Vehicle-only plates, with DMSO being pin-transferred to the entire column 5-48 compound area, were inserted uniformly at the beginning and the end of each library in order to monitor for and record any shifts in the background. Activity was computed as the normalized fluorescence response relative to free 1-AMA and 1-AMA/apoferritin complex values. Concentration-effect relationships were derived by using curve fitting algorithms developed in-house (http://ncgc.nih.gov/pub/openhts/). A four parameter Hill equation was fitted to the concentration-response data by minimizing the residual error between the modeled and observed responses.
% is set by controls: 0 for no effect and ±100 for the full control effect.

Ferritin light chain (Equus caballus), sequence (P02791 2-175 limits assumed): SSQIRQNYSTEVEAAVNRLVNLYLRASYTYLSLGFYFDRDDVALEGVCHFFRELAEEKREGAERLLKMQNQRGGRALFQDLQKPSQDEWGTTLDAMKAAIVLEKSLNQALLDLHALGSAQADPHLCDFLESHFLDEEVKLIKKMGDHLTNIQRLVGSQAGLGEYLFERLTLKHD

Compound | activity change, negative = inhibition [%]
CC1=C(C(=O)O)N2C(=O)[C@@H](NC(=O)C(N)c3ccccc3)[C@H]2SC1 (stereo not given in full) | 0.889
CCN1CCCC1CNC(=O)c1cc(S(N)(=O)=O)ccc1OC (stereo not given) | -4.35
O=C(O)C1CCCN(CCC=C(c2ccccc2)c2ccccc2)C1 (stereo not given) | -3.12
CC(C)(C)NC(=O)[C@H]1CC[C@H]2[C@@H]3CC[C@H]4NC(=O)C=C[C@]4(C)[C@H]3CC[C@]12C | -16.4
NC(=O)c1cccc(N)c1 | 85.3
OCc1ccc(-c2nn(Cc3ccccc3)c3ccccc23)o1 | 100
Cc1ccc(S(=O)(=O)N[C@@H](Cc2ccccc2)C(=O)CCl)cc1 | -16.2
CC(C)NCC(O)c1ccc(NS(C)(=O)=O)cc1 (stereo not given) | -2.49
CCCCS(=N)(=O)CCC(N)C(=O)O (stereo not given) | 1.02
COc1cc2ncnc(Nc3cccc(Cl)c3)c2cc1OC | 55
